Compound activity deposited in PubChem by several laboratories.
LANA-H2A inh – blockers of LANA interaction with H2A/H2B – biochemical, FP readout, HTS, primary screen | AID 2629, 2010 | Protein LANA1 (Human herpesvirus 8 type P (isolate GK18)), Q9QR71 | inhibition, % (concentration not given with the values) | actives 0.6% (n = 320,000) | cell-free LANA-H2A/H2B peptide, fluorescence polarization; in the data active = inhibition mostly above about 10%, no sharp cut-off; inactive = mostly below about 6.7%
HDAC3 inhib – HDAC3 deacetylase inhibitors, primary screen, biochemical, fluorescence, cell-free homogeneous; recombinant HDAC3, fluorogenic peptide/trypsin coupled; actives 0.15% (n = 320,000); Histone deacetylase 3 (Homo sapiens), O15379; inhibition, % at 8.3 µM; in the data active = inhibition above about 26%, passing the limit was not always enough
PKD1 kinase inh – inhibitors of human PKD1 kinase, biochemical, fluorescence polarization. PKD1 kinase fluorescence polarization assay. inhibition, % (no concentration beside the values). actives 0.056% (n = 200,000). AID 797, 2007
VLA-4 inh – inhibition in human VLA-4 binding assay, primary screen, VLA-4 allosteric modulator project, MLPCN library, flow cytometry, VLA-4 expressing cells; ligand binding flow cytometry; actives 0.2% (n = 330,000); Integrin alpha-4 (Homo sapiens), P13612; inhibition, % (about 7 µM as worked out from the volumes in the protocol)
Pemphigus Ab inh – inhibitors of pemphigus antibody binding to DSG3, primary screen, biochemical, bead-based, flow cytometry, scFv-GFP | Desmoglein-3 (Homo sapiens), P32926 | DSG3-coupled beads, scFv-anti-DSG3-GFP binding; stronger effect = lower value | binding (percent of control), % at 10 µM | actives 0.48% (n = 310,000) | AID 588358, 2011;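 active = binding more than 3 SD below its plate's average and above zero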;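 also: hits lower antibody fragment binding to DSG3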
Target sequence (P32926 whole entry, looked up, the tested form may be a part): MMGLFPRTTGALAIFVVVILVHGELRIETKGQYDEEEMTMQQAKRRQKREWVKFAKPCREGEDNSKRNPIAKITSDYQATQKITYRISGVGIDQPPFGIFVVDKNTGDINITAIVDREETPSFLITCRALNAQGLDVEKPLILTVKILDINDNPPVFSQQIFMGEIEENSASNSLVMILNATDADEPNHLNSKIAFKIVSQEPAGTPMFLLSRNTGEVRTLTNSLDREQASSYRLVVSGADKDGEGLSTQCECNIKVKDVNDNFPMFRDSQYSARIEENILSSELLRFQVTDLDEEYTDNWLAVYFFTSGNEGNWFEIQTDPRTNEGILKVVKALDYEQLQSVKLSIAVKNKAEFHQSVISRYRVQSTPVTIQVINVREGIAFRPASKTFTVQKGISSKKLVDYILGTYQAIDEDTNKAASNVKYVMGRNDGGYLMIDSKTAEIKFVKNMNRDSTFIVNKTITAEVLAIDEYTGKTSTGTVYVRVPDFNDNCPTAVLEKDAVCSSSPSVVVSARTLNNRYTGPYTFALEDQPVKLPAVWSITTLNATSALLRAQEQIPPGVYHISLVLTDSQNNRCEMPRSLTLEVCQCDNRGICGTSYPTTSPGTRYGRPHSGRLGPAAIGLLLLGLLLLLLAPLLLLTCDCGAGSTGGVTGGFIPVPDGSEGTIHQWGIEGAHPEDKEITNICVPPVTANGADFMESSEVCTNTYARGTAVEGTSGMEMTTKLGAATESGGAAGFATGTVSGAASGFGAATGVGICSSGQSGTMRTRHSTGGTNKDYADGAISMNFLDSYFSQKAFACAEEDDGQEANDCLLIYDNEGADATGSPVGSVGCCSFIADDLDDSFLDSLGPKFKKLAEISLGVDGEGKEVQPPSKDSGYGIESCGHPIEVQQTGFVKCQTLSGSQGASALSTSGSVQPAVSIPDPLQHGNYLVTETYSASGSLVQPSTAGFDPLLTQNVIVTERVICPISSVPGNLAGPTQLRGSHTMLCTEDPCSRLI
GRK2 aptamer HTS – compounds blocking aptamer binding on GRK2 – biochemical, human GRK2, bead flow cytometry, HTS, primary screen; FAM-aptamer displacement from GRK2; inhibition of aptamer binding, % at 10 µM; actives 0.59% (n = 330,000); AID 488847, 2010;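 active = inhibition of aptamer binding above 40%, roughly 3 SD of noise, on plates passing a quality check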;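 also: median bead fluorescence of bound FAM aptamer so fluorescent compounds give negative values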
The depositor's hits bear a star. A selection: hits, their analogues and other compounds. The true share with any hit is near 1.8%. Rule as the data show it, unless noted: active = inhibition above about 50%; inactive = the rest.

`Cc1cc(C(=O)OCC(=O)NCc2ccco2)c(C)n1-c1ccc(F)cc1` gave LANA-H2A inh 45*, HDAC3 inhib -3, PKD1 kinase inh -5, VLA-4 inh -1, Pemphigus Ab inh 110 and GRK2 aptamer HTS 0.
Screening COc1cc(CN2CCC(Cc3ccccc3)CC2)cc(OC)c1OC returned LANA-H2A inh 1, HDAC3 inhib -3, VLA-4 inh 7, Pemphigus Ab inh 110 and GRK2 aptamer HTS 0.
COc1ccc(Cn2ccnc2SCC(=O)Nc2nnc(C)s2)cc1 was read as LANA-H2A inh 4, HDAC3 inhib -3, VLA-4 inh -1, Pemphigus Ab inh 107 and GRK2 aptamer HTS 1.
COc1ccccc1CNC(=O)COC(=O)c1ccc(S(=O)(=O)N2CCCCC2)cc1 was read as LANA-H2A inh 8, HDAC3 inhib -1, VLA-4 inh 24, Pemphigus Ab inh 81* and GRK2 aptamer HTS 0.
`Cc1cccnc1NC(=O)CNC(=O)c1ccccc1` gave LANA-H2A inh 0, HDAC3 inhib 4, VLA-4 inh 9 and GRK2 aptamer HTS 0.
Screening C/C(=N\NC(=O)CSc1nc(C)cc(C)n1)c1cccc([N+](=O)[O-])c1 returned LANA-H2A inh 4, HDAC3 inhib 1, PKD1 kinase inh -3, VLA-4 inh 1, Pemphigus Ab inh 66* and GRK2 aptamer HTS 0.
Screening NS(=O)(=O)c1ccc(-c2ccc(/C=C3\SC(=S)N(C4CCS(=O)(=O)C4)C3=O)o2)cc1 (centres undefined) returned LANA-H2A inh -3, HDAC3 inhib 2, VLA-4 inh -1, Pemphigus Ab inh 77* and GRK2 aptamer HTS 0.
CC(=O)Nc1cccc(OCc2cnc(Cl)s2)c1 was read as LANA-H2A inh 0, HDAC3 inhib -5, PKD1 kinase inh 0, VLA-4 inh 2, Pemphigus Ab inh 101 and GRK2 aptamer HTS 0.
For C=CCn1c(SCC(=O)c2c(N)n(C)c(=O)n(C)c2=O)nc2sc(C)c(C)c2c1=O the results were LANA-H2A inh 111*, HDAC3 inhib -8, PKD1 kinase inh 16, VLA-4 inh 0, Pemphigus Ab inh 90 and GRK2 aptamer HTS 0.
Screening COc1ccc(N(C)C(=O)c2cc3c(s2)-c2ccccc2OC3)c(OC)c1 returned LANA-H2A inh 18*, HDAC3 inhib 5, VLA-4 inh -9, Pemphigus Ab inh 113 and GRK2 aptamer HTS 2.
For O=C(Nc1ccccc1)OCCCCCOC(=O)Nc1ccccc1 the results were LANA-H2A inh -2, HDAC3 inhib 0, VLA-4 inh 1, Pemphigus Ab inh 79* and GRK2 aptamer HTS 0.
`Cn1c(SCC(=O)Nc2ccc(N3CCOCC3)c(Cl)c2)nnc1-c1ccccc1` gave LANA-H2A inh 40*, HDAC3 inhib -2, PKD1 kinase inh 5, VLA-4 inh 0 and GRK2 aptamer HTS 3.
COc1ccc(C(=O)NCCS(=O)(=O)NCc2ccccc2OC)cc1 was read as LANA-H2A inh 2, HDAC3 inhib -2, VLA-4 inh 13, Pemphigus Ab inh 98 and GRK2 aptamer HTS 0.
`Cc1c(-c2ccc(OCCN3CCCCC3)cc2)c(=O)oc2ccc3ccccc3c12` gave Pemphigus Ab inh 100.
Screening CC(C)CC1C(=O)N(Cc2cn(Cc3ccco3)nn2)CCS(=O)(=O)N1Cc1ccc(-c2ccc(F)cc2)cc1 (centres undefined) returned Pemphigus Ab inh 104.
`CCc1ccc2oc(=O)cc(CN3CCC(C)CC3)c2c1` gave LANA-H2A inh 21*, HDAC3 inhib -2, PKD1 kinase inh -4, VLA-4 inh -4 and GRK2 aptamer HTS 1.
Screening NS(=O)(=O)c1ccc2nc(-c3ccccc3)c(-c3ccccc3)nc2c1 returned LANA-H2A inh -1, HDAC3 inhib -6, VLA-4 inh 1, Pemphigus Ab inh 94 and GRK2 aptamer HTS 0.
Screening Cc1ccc(N2CC(C(=O)N3CCC(C(=O)NCCCOC(C)C)CC3)CC2=O)cc1 (centres undefined) returned LANA-H2A inh -1, HDAC3 inhib 4, VLA-4 inh 15, Pemphigus Ab inh 98 and GRK2 aptamer HTS 2.
`CCNc1ccc2noc3c2c1C(=O)c1ccccc1-3` gave LANA-H2A inh 28*, HDAC3 inhib 2, PKD1 kinase inh 41, VLA-4 inh -255, Pemphigus Ab inh 30* and GRK2 aptamer HTS 0.
Screening COc1cc(OC)cc(C(=O)Nc2ccccc2-c2nnn(CC(=O)Nc3cc(C)on3)n2)c1 returned LANA-H2A inh 2, HDAC3 inhib 7, VLA-4 inh -8 and GRK2 aptamer HTS 0.
Screening O=C(OCCNC(=O)c1cc2ccccc2oc1=O)c1cccnc1 returned LANA-H2A inh 50*, HDAC3 inhib -2, PKD1 kinase inh 22, VLA-4 inh 7, Pemphigus Ab inh 103 and GRK2 aptamer HTS 2.
For C=CC[C@@H](CC(=O)N(CCO)Cc1ccccc1)C(=O)N[C@@H](COC(=O)[C@@H](CC=C)Cc1ccc(F)cc1)Cc1c[nH]c2ccccc12 the results were LANA-H2A inh -3, HDAC3 inhib 39*, VLA-4 inh 11, Pemphigus Ab inh 109 and GRK2 aptamer HTS 0.
For O=C(NCCN1C(=O)S/C(=C\c2cccs2)C1=O)[C@H](Cc1ccccc1)N1C(=O)c2ccccc2C1=O the results were LANA-H2A inh -9, HDAC3 inhib 3, PKD1 kinase inh -14, VLA-4 inh 16 and GRK2 aptamer HTS 0.
`CCOC(=O)c1c(NC(=O)CSc2ncnc3ccccc23)sc(C(C)=O)c1C` gave LANA-H2A inh 3, HDAC3 inhib 4, PKD1 kinase inh -2, VLA-4 inh -1, Pemphigus Ab inh 104 and GRK2 aptamer HTS 0.
`C=CCC[C@@H](Cc1ccc(F)cc1)C(=O)OC[C@@H](Cc1c[nH]c2ccccc12)NC(=O)[C@H](CC=C)CC(=O)N(CCO)Cc1ccccc1` gave LANA-H2A inh 2, HDAC3 inhib 51*, VLA-4 inh 8, Pemphigus Ab inh 102 and GRK2 aptamer HTS 3.
Screening Cc1noc(C)c1COc1cccc(C(=O)Nc2ccccc2)c1 returned VLA-4 inh -20, Pemphigus Ab inh 112 and GRK2 aptamer HTS 2.
`S=C(NCc1cccs1)Nc1cc(Cl)cc(Cl)c1` gave LANA-H2A inh 21*, HDAC3 inhib -3, VLA-4 inh -2 and GRK2 aptamer HTS 0.
